86 molecules from PMC4336329 (PLoS ONE, 2015) can be followed below.

Screen size: about 310,000 compounds; about 2,200 (0.71%) showed an effect of 50% or more. Effects have a minus sign here. Only a selection was taken, and strong results are over-represented in it overall.

Chain of human ether-à-go-go-related gene (hERG) potassium channel (Q12809 whole entry, looked up): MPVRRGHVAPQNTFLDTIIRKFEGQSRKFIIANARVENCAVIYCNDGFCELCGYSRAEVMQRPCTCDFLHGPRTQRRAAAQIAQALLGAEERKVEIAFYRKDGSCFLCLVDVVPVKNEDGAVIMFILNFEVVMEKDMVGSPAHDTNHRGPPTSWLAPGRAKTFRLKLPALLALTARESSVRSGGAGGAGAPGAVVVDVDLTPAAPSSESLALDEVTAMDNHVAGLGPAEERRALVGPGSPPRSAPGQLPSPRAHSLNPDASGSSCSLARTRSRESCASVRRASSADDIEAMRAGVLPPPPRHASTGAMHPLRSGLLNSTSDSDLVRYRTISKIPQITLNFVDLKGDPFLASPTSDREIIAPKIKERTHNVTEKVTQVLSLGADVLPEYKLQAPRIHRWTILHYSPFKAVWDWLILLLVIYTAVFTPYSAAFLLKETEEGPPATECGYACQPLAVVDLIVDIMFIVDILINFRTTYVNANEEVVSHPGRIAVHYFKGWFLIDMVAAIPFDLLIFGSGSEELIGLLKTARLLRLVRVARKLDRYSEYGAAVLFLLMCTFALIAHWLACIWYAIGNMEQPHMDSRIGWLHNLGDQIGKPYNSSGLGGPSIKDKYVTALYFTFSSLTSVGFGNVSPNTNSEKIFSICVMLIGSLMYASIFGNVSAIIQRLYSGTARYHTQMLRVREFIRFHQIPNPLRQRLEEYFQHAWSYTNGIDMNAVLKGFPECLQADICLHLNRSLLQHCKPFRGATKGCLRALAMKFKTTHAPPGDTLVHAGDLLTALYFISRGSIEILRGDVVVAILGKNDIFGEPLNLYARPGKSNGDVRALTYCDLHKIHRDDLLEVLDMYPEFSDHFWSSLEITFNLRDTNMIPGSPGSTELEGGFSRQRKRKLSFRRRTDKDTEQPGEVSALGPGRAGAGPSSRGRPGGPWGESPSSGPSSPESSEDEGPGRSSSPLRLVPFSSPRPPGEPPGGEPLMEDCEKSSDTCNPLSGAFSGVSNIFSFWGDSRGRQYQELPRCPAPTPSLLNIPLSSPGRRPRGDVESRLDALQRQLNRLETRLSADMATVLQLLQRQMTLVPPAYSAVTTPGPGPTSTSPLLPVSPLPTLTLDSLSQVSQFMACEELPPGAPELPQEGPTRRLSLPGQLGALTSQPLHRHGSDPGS

The assay addresses human ether-à-go-go-related gene (hERG) potassium channel (human, UniProt Q12809). In words: primary screen, population patch clamp on CHO cells stably expressing hERG; higher = less effect of the substance.
Consider `Cc1cccnc1-n1c(C)nc2ccccc2c1=O`, for which the “hERG current change (%, negative = inhibition) at 1uM” value amounted to 7.55%.

Consider `COc1cccc(CN2CC(C(=O)NCCCCc3ccccn3)CCC2=O)c1` (centres unmarked), for which the “hERG current change (%, negative = inhibition) at 1uM” value was found to be 7.17%. The value for `O=C(Oc1ccccc1O)c1cccc2ccccc12` was 6.76%; that for `CCN(CC)Cc1cc(NC2=NS(=O)(=O)c3ccccc32)ccc1OC(=O)C(C)C.Cl` was 5.53%; that for `C=CCN(CC=C)CCOc1ccc(C)cc1[N+](=O)[O-].O=C(O)C(=O)O` was -62.5%.

Take `CC(C)(C)OC(=O)N1CCC(C(N)=O)CC1`: the “hERG current change (%, negative = inhibition) at 1uM” value amounted to 5.04%. `O=C(NCCN1CCN(C(=O)c2ccc(Br)cc2)CC1)c1ccc(Br)cc1`: the “hERG current change (%, negative = inhibition) at 1uM” value is -63.5%.

With `Cc1cccn2c(=O)c3cc(S(=O)(=O)c4ccccc4)c(=N)n(Cc4ccco4)c3nc12`, the “hERG current change (%, negative = inhibition) at 1uM” value is recorded as 5.3%. Take `O=C1CC2(CCN(C(=O)COc3ccc(Cl)cc3)CC2)Oc2ccccc21`: the “hERG current change (%, negative = inhibition) at 1uM” value was -70.4%. The value for `CCOC(=O)C1(Cc2ccccc2)CCCN(Cc2ccc(OCC)c(CO)c2)C1` (centres unmarked) was 4.54%. The value for `CC(=O)c1ccc(NC(=O)CSc2n[nH]c(-c3cccnc3)n2)cc1` was 14.1%; that for `COc1cc(S(=O)(=O)N(Cc2cccnc2)Cc2ccco2)ccc1-n1cnnn1` was -10.7%. The figure for `O=C1CC2(CCN(C(=O)c3cccc([N+](=O)[O-])c3)CC2)Oc2ccccc21` is -66.7%.

Regarding `Cc1[nH]nc(N)c1-c1ccc(Cl)cc1`, the “hERG current change (%, negative = inhibition) at 1uM” value was determined as 3.97%. The value for `Clc1ccc2c(N3CCCC3)ccnc2c1` was -25.9%.

On to `Nc1nc(CSc2nnnn2-c2ccc(Cl)cc2)nc(N2CCOCC2)n1`, for which the “hERG current change (%, negative = inhibition) at 1uM” value is reported as 11.5%. With `O=C(Cc1ccc(Cl)cc1)N1CCc2ccccc2C1`, the “hERG current change (%, negative = inhibition) at 1uM” value is given as 21.7%. `CCN1CCc2nc3ccccc3c(C(=O)Nc3ccc(C#N)cc3)c2C1`: the “hERG current change (%, negative = inhibition) at 1uM” value was -65.8%. The figure for `Cc1nc2sccn2c(=O)c1S(=O)(=O)Nc1ccc(N2CCN(C)CC2)cc1` is 21.4%; for `CC(C)n1cc(CN2CCC(n3nccc3NC(=O)C3CCCC3)CC2)cn1` it is 6.1%; for `CCN1C(=C(C#N)C#N)C=Cc2cc(C)ccc21` it is 14.9%. Regarding `CCCCn1c(=N)n(CC(O)COc2cccc(C)c2)c2ccccc21.Cl` (centres unmarked), the “hERG current change (%, negative = inhibition) at 1uM” value is -59.8%.

As to `FC(F)(F)C(Oc1nc(Nc2ccc(Cl)cc2)nc(N2CCOCC2)n1)C(F)(F)F`, the “hERG current change (%, negative = inhibition) at 1uM” value is on record as 11.9%. The figure for `CCCCn1c(SCC(=O)N2CCOCC2)nc2ccccc2c1=O` is -39.4%; for `Cc1cccc2cc(CN(Cc3ccc(F)cc3)C(=O)N3CCOCC3)c(=O)[nH]c12` it is 1.19%. The value for `COc1ccc(C)cc1C1=Nc2ccccc2C1(C)C` was 13.4%; that for `Cc1ccc(N(CC(O)CN(C)C)S(=O)(=O)c2ccccc2)cc1.Cl` (centres unmarked) was -62.8%. On to `Cc1ccc(C(=O)NC2CC3CCCC(C2)N3Cc2ccccc2)cc1` (centres unmarked), for which the “hERG current change (%, negative = inhibition) at 1uM” value is listed as -6.55%. Consider `O=C(CCC(=O)c1cccs1)OCc1nc2ccccc2s1`, for which the “hERG current change (%, negative = inhibition) at 1uM” value is 12.6%. The value for `O=[N+]([O-])c1ccc(N2CCN(c3ccccc3)CC2)cc1` was 9.45%.

For `O=C(CN1CCCC1=O)NCCc1ccccc1`, the “hERG current change (%, negative = inhibition) at 1uM” value is on record as 8.88%. The figure for `N/C(=N\OC(=O)CC1CCCCC1)c1ccncc1` is 12.3%. Turning to `Cc1cccc(-c2ncc(CN3CCN(C4CCCC4)C(CCO)C3)cn2)c1` (centres unmarked), the “hERG current change (%, negative = inhibition) at 1uM” value is on record as -15.1%. The value for `CCOc1ccccc1CN1CCCC(C(=O)c2cc(F)ccc2F)C1` (centres unmarked) was -16.6%; that for `COc1nc(NC2CCCCC2)nc(NC(C)(C)C)n1` was 4.9%; that for `CCCn1c(N2CCN(CC(=O)Nc3ccc4c(c3)OCCO4)CC2)nc2ccccc21.Cl` was -29.2%.

On to `CCS(=O)(=O)Nc1ccc(C2=NN(C(=O)c3ccco3)C(c3cccc(F)c3)C2)cc1` (centres unmarked), for which the “hERG current change (%, negative = inhibition) at 1uM” value was 0.693%.

Turning to `COC(=O)C1CCN(Cc2cc(=O)oc3cc(OC)ccc23)CC1`, the “hERG current change (%, negative = inhibition) at 1uM” value is -1.21%. The figure for `NNC(=O)c1cncn1-c1ccc(F)cc1` is 12.3%; for `CCOC(=O)C1CCN(Cc2ccc(-c3ccccc3)cc2)CC1` it is 8.54%; for `O=C(CN1CCN(c2ccc(O)cc2)CC1)Nc1ccc(SC(F)F)cc1` it is -78.4%. On to `CCOC(=O)c1c(C)nc2ncccn12`, for which the “hERG current change (%, negative = inhibition) at 1uM” value is given as 2.38%.

In the case of `CSC(=NC#N)N1CCN(c2ccccc2)CC1`, the “hERG current change (%, negative = inhibition) at 1uM” value amounted to 6.71%. For `COc1ccc(CC2(CO)CCN(Cc3cccc(OC)c3OC)CC2)cc1`, the “hERG current change (%, negative = inhibition) at 1uM” value is listed as -17.3%. The figure for `O=C(CS(=O)(=O)Cc1ccccc1)Nc1ncccn1` is 13%; for `COc1ccc(N=C(C)C2=C(O)COC2=O)cc1` it is 4.93%. `CCCCCOc1ccc(/C=C/c2c([N+](=O)[O-])c(=O)n(C)c(=O)n2C)cc1`: the “hERG current change (%, negative = inhibition) at 1uM” value was found to be 12.2%.

For `CN1CCN(CC2(O)CCN(S(=O)(=O)c3ccc(Cl)cc3)CC2)CC1`, the “hERG current change (%, negative = inhibition) at 1uM” value stood at -9.27%.

For `Clc1ccccc1C1=Nn2c(nnc2-c2ccco2)SC1`, the “hERG current change (%, negative = inhibition) at 1uM” value is on record as 4.48%. The value for `CCCN1CCC(N(CCc2ccccc2)Cc2ccccc2)CC1` was -73.2%; that for `CN(C)C(CNC(C(=O)Nc1ccc([N+](=O)[O-])cc1Br)c1ccccc1)c1ccccc1` (centres unmarked) was 11.9%. For `OC(CCCN1CCC(O)(c2ccc(Cl)cc2)CC1)c1ccc(F)cc1` (centres unmarked), the “hERG current change (%, negative = inhibition) at 1uM” value is given as -72.7%. Regarding `CCN1CCN(c2ccc(NC(=O)c3ccc4c(c3)OCO4)cc2)CC1`, the “hERG current change (%, negative = inhibition) at 1uM” value is -16.7%. In the case of `COc1ccc(Cn2nnnc2C(c2ccc3ncccc3c2)N2CCN(C3CCCCC3)CC2)cc1` (centres unmarked), the “hERG current change (%, negative = inhibition) at 1uM” value is given as -79.3%. For the molecule `CCCn1nc2ccccc2c1P(=O)(N1CCOCC1)N1CCOCC1`, the “hERG current change (%, negative = inhibition) at 1uM” value was -0.888%.

For `Cc1nc2nc(SCC(=O)N3CCOCC3)nn2c(C)c1Cc1c(F)cccc1Cl`, the “hERG current change (%, negative = inhibition) at 1uM” value worked out at 3.11%.

As for `O=C(N/C(=C\c1ccc(Cl)cc1)C(=O)N1CCOCC1)c1ccc([N+](=O)[O-])cc1`, the “hERG current change (%, negative = inhibition) at 1uM” value is reported as -88.2%. As for `Cc1ccc(CN2CCN(Cc3ccc(OCCO)cc3)CC2CCO)o1` (centres unmarked), the “hERG current change (%, negative = inhibition) at 1uM” value turned out to be 1.83%.

Turning to `O=C(Nc1cccc(NC(=O)c2ccccc2Cl)c1)c1ccc(F)cc1`, the “hERG current change (%, negative = inhibition) at 1uM” value was determined as 7.98%. As to `Nc1ccc(C(=O)NCc2ccccc2)cc1`, the “hERG current change (%, negative = inhibition) at 1uM” value came to 8.94%. Take `O=C(Nc1ccccc1)N(C1=NCCCCS1)c1cccc2ccccc12`: the “hERG current change (%, negative = inhibition) at 1uM” value is recorded as 5.62%. The figure for `COc1ccc2c(c1)c1c(n2C(C)=O)C(OC(C)=O)=NCC1` is 2.42%; for `O=C(NC1CCCCC1)N(C1=NCCCCC1)c1ccc(Br)cc1` it is 13.1%. As for `OCCC1CN(Cc2cnc(-c3ccc(Cl)cc3)nc2)CCN1C1CCCCC1` (centres unmarked), the “hERG current change (%, negative = inhibition) at 1uM” value is given as -31.1%. On to `Cc1ccc(OCC(O)CN2CCN(CC(O)COc3ccc(C)cc3Cl)CC2)c(Cl)c1` (centres unmarked), for which the “hERG current change (%, negative = inhibition) at 1uM” value was -5.75%. In the case of `O=C(CSc1nc2ccccc2c(=O)n1Cc1ccco1)N1CCCC1`, the “hERG current change (%, negative = inhibition) at 1uM” value is listed as -81.3%. The figure for `CCOc1ccc(NC(=O)COc2ccc(C(=O)NCCc3ccccc3)cc2)cc1` is 3.64%; for `O=C(CCCSc1nc2ccccc2[nH]1)N1CCN(c2ccc([N+](=O)[O-])cc2)CC1` it is -86.9%. Regarding `CCOC(=O)N1CCC(NC(=O)c2cc(-c3ccc(F)cc3)[nH]c2C)CC1`, the “hERG current change (%, negative = inhibition) at 1uM” value was 11.6%.

`COc1ccc(C(=O)C[n+]2cc(-c3ccc(OC)cc3)n3c2CCCC3)cc1.[Br-]`: the “hERG current change (%, negative = inhibition) at 1uM” value came to 11.5%. The value for `COc1ccc(NC(=O)CN2CCN(c3ccccc3Cl)CC2)cc1` was 1.08%; that for `Cc1ccc(C(=O)N/C(=C/c2ccc(Cl)cc2)C(=O)N2CCOCC2)cc1` was -9.41%. `Cc1ccc(C)c(NC(=S)NNC(=O)c2csc(C(C)C)c2)c1`: the “hERG current change (%, negative = inhibition) at 1uM” value was 0.742%. The value for `CC1CCCCC1NC(=O)CN1C(=O)CSc2cc(S(=O)(=O)N3CCCCCC3)ccc21` (centres unmarked) was 7.3%; that for `O=C(NNc1ccc(-c2csnn2)cc1)c1ccccc1C(F)(F)F` was 9.16%. Regarding `CCCN1CCN(CCCNC(=O)c2ccc3c(c2)NC(=O)c2ccccc2S3)CC1`, the “hERG current change (%, negative = inhibition) at 1uM” value is 9.21%.

For the molecule `Cc1cccc(N(C(=O)c2nsc(Cl)c2Cl)C(C(=O)NC2CCCC2)c2ccc(O)cc2)c1C` (centres unmarked), the “hERG current change (%, negative = inhibition) at 1uM” value is 10.1%. As for `O=C(O)c1ccccc1-c1ccccc1C(=O)NCc1ccco1`, the “hERG current change (%, negative = inhibition) at 1uM” value is 13%. The value for `CCOC(=O)N1CCC(N2C(=O)c3ccccc3C2Nc2c(C)cccc2C)CC1` (centres unmarked) was -57.6%; that for `Cc1cccc(C(=O)NCC(=O)NC2CCC(C)CC2)c1` (centres unmarked) was 1.64%. For `CC(=O)Nc1ccc(/C=N/NC(=O)CCN2CCN(c3ccccc3)CC2)cc1`, the “hERG current change (%, negative = inhibition) at 1uM” value is 5.44%. In the case of `COc1ccc(C(=O)CN2CCN(S(=O)(=O)c3cccc([N+](=O)[O-])c3)CC2)cc1`, the “hERG current change (%, negative = inhibition) at 1uM” value is on record as -64.3%. As for `CC(NC(=O)Cc1cccs1)c1ccc2c(c1)OCO2` (centres unmarked), the “hERG current change (%, negative = inhibition) at 1uM” value is listed as -4.41%. The figure for `C/C=C(\C)C(=O)OC1c2c(ccc3ccc(=O)oc23)OC(C)(C)C1OC(C)=O` (centres unmarked) is -54.7%; for `Cc1nc(NC(=O)c2ccccc2)sc1C` it is 16.6%.

On to `CSc1ccc(CN2CCC(Oc3cccc(C(=O)N4CCCC4)c3)CC2)cc1`, for which the “hERG current change (%, negative = inhibition) at 1uM” value is -36.7%.
